# An excerpt weighted towards active compounds, which were near 1.3% of everything screened.
# gsp agonist: agonists of gsp mutant (McCune-Albright syndrome) | gsp mutant cells, cAMP HTRF, 30 min | Potency, µM (doses to about 76.9 µM), inactives show top-dose activation (cAMP increase), actives largely listed as activators | actives 0.13% (n = 340,000) | AID 624287; active = well fitted activation curve with a large enough effect; inconclusive = small, poorly fitted or top-dose-only effect, or another doubt; inactive = no such curve, though single readings can be large or run the other way; cell line not stated here;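 note: phosphodiesterase inhibitor Ro 20-1724 added with compounds to block cAMP breakdown; potency is the fitted concentration of half-maximal effect; nearly all actives have a fitted effect of over 60% in size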
#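 Cells stably selected in G418 were plated at 2000/well, grown 16-24 hr, then given compounds in DMSO with the PDE inhibitor […] (300 uM solution added) for 30 min at 37C; cAMP was read by HTRF.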
# RXFP1 antag: RXFP1 (human) relaxin receptor antagonism; HEK293-RXFP1, relaxin-stimulated cAMP HTRF, 30 min; active compounds read low; activity change, negative = inhibition, % at 57.5 µM; actives 0.59% (n = 350,000); AID 1259400;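 active = activity change of -60% or lower, but not beyond a set lower limit; inconclusive = change between -60% and -40%, or beyond the set limit; inactive = change above -40%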; note: % is set by controls: 0 for no effect and ±100 for the full control effect
# Target sequence (Q9HBX9 whole entry, looked up): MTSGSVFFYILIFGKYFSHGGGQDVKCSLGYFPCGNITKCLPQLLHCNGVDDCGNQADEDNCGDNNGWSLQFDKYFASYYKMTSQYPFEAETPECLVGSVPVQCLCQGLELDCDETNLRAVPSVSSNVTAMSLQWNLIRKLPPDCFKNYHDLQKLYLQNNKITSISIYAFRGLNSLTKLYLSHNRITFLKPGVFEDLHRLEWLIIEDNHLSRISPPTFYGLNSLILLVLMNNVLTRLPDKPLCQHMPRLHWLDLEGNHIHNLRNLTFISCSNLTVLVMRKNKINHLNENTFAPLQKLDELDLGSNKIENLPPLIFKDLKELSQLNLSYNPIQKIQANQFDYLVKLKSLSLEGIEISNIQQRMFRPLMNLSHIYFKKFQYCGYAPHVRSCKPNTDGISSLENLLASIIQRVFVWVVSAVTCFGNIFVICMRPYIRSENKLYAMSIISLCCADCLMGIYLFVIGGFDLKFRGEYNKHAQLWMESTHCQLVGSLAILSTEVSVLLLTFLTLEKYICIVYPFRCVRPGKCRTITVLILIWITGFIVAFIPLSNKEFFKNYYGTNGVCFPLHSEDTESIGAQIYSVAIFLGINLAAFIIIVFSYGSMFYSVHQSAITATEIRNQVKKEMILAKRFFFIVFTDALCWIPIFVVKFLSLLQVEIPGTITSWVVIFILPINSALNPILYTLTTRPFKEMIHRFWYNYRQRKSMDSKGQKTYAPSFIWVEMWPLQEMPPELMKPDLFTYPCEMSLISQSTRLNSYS
# Akt phos inh: blocks phosphorylation of Akt; Neuro2A IGF-stimulated pAkt S473 HTRF, 20 min; active compounds read low; actives 0.32% (n = 360,000); activity change, % for hits at 50 µM; in the data active = activity change below about -80%; inconclusive = mostly about -51% to -80%; note: % is set by controls: 0 for no effect and ±100 for the full control effect
#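 Single-point screen (50 µM final compound) in Neuro2A cells stimulated 20 min with 6 nM IGF at 37 deg C. After lysis, Ser473-phosphorylated Akt read by HTRF (ex 330 nm, em 615/665 nm) as the 665/615 ratio.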
# gsp antagonist: antagonists of gsp mutant (McCune-Albright syndrome); gsp-mutant cells, cAMP HTRF, 30 min; AID 624288; Potency, µM (highest dose often 76.9 µM), for the others: top-dose activity change, negative = inhibition, most hits filed as inhibitors; actives 0.4% (n = 340,000); calls by dose curve; cell line not stated here;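 note: intracellular cAMP measured with PDE inhibitor Ro 20-1724 present during compound exposure; potency is the fitted concentration of half-maximal effect; % is set by controls: 0 for no effect and ±100 for the full control effect; nearly all actives have a fitted effect of over 65% in size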
#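 HTRF cAMP measurement after 30 min RT detection following 30 min, 37C compound treatment alongside […] (added as 300 uM solution) in G418-selected cells seeded at 2000/well and grown 16–24 h.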
# RXFP1 ag: agonists of human relaxin receptor RXFP1; Q9HBX9; HEK293T-RXFP1 cAMP TR-FRET, 30 min; response scale: percent of porcine relaxin response, buffer zero; Potency, µM (series often up to 57.5 µM), inactives show at the highest dose activation, actives largely listed as activators; actives 0.3% (n = 370,000); active = well fitted activation curve with a large enough effect; inconclusive = small, poorly fitted or top-dose-only effect; note: potency is the fitted concentration of half-maximal effect; % is set by controls: 0 for no effect and ±100 for the full control effect; nearly all actives have a fitted effect of over 60% in size
#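 HEK293T cells stably expressing RXFP1 were pretreated with the PDE4 inhibitor Ro 20174, exposed to compounds for 30 min at 37C, lysed, and cAMP was read by TR-FRET. Data normalized to buffer (basal) and 29 nM porcine relaxin (100%).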
# * hit, by the source's call; i = inactive; ? = inconclusive; / = no result shown; ! = not active in a repeat; [ ] = dose if it differs, or a comment.
SMILES,gsp agonist,RXFP1 antag,Akt phos inh,gsp antagonist,RXFP1 ag
Cc1ccc(-c2noc(CCC(=O)NCCCN3CCN(c4cccc(Cl)c4)CC3)n2)cc1,19%,-64*,i,10%[15.4 µM],1%
CC(C)c1nn2c(=O)cc(COC(=O)c3ccc(NC(=O)CCc4ccccc4)cc3)nc2s1,/,-5,/,/,18%
O=C(CN1CCOCC1)NNc1c2ccccc2nc2ccccc12,10%,-62*,i,?,-5%
C=CCOc1ccc2c(OC)c3ccoc3nc2c1OC,-6%,-4,i,-4%,-1%
COc1ccc(CCNC(=O)Cn2c(=O)n(-c3cc(F)ccc3F)c(=O)c3sccc32)cc1OC,-28%,-15,i,32µM*,3%
Nc1ncccc1C(=O)OCC(=O)N1CCN(S(=O)(=O)c2ccc(Cl)cc2)CC1,2%,0,i,-8%,1%
COC(=O)c1c(NC(=S)Nc2ccccc2Cl)sc(C)c1C,?,-107*,i,-1%,8%
CSc1nc(-c2ccc(C)cc2)[nH]c1S(=O)(=O)c1ccccc1,-29%,3,-106%*,-29%,-2%
O=C(CCNS(=O)(=O)c1cccc2nsnc12)Nc1ccc(F)cc1,/,/,/,/,1%
O=C(NC1CCN(Cc2ccccc2)CC1)c1ccccc1OCc1ccccc1,-23%,-4,i,-7%,2%
Cc1ccc(NCc2nc3ccccc3n2CCOc2ccccc2)cc1,-2%,-62*!,i,-9%,5%
CC(C)N(Cc1ccccc1)C(=O)c1cc2ccc3cccnc3c2[nH]1,/,-101*,/,/,0%
O=C(Nc1ccccc1N1CCOCC1)c1ccccc1NS(=O)(=O)c1ccc(F)cc1,5%[15.4 µM],?,i,-8%,2%
COc1ccccc1N1CCN(c2ccc(=O)n(CC(=O)O)n2)CC1,/,/,/,/,0%
COc1ccc(Oc2ccc(/C=C/C(=O)c3ccc(O)cc3)cc2[N+](=O)[O-])cc1,5%,-64*,i,-22%,-2%
CC1=NN(c2ccccc2)C(=O)/C1=C/N(C)C,2%,15,i,-1%,0%
O=C(CN1C(=O)/C(=C/c2ccc(F)cc2)SC1=S)NC1C=CS(=O)(=O)C1 (stereo not given),-5%,-18,/,-1%,-3%
Cc1cc(C)c(NC(=O)C2CCCN2C)c(C)c1 (stereo not given),-21%,-9,-101%*,-10%,1%
N#C/C(=C\c1ccc(Cl)cc1Cl)c1n[nH]c(Cn2cncn2)n1,?,-4,-90%*,-32%,2%
CCN1C(=O)C2(C(C(=O)c3ccc(C)o3)=C(O)C(=O)N2CCCN2CCOCC2)c2ccccc21 (stereo not given),9%,8,i,3%,15%
Fc1ccc2c(c1)Sc1ccc(Cl)cc1CC2N1CCN(CCC2OCCO2)CC1 (stereo not given),?,-62*,i,9%,/
COc1ccc(CNC(=O)CCc2nnc3ccc(N4CCC5(CC4)OCCO5)nn23)cc1,0%,14,i,6%,?
O=C(CN1C(=O)/C(=C/c2ccccc2)SC1=S)NC1CCS(=O)(=O)C1 (stereo not given),-1%,-61*,/,5%,-2%
CCOC(=O)c1c(Nc2ccc(O)cc2)nnc(-c2ccccc2)c1-c1ccccc1,/,/,/,/,3%
Cc1c(Cl)cccc1NC(=O)CCS(=O)(=O)c1cccc2nsnc12,/,/,/,/,0%
SMILES,gsp agonist,RXFP1 antag,Akt phos inh,gsp antagonist,RXFP1 ag
Cc1ccc(SCCCn2cncn2)cc1,-2%,0,-111%*,-3%,0%
CC(C)[C@@H]1CC[C@@H](C)C[C@H]1OC(=O)C[n+]1cc(-c2ccc(Cl)cc2)n2c1CCCCC2,11%[15.4 µM],-74*,i,-7%,0%
O=C1c2[nH]nc(-c3ccccc3O)c2C(c2cccc(OCc3ccccc3)c2)N1CCCO (stereo not given),/,-64*,/,/,2%
CCc1cc(=O)oc2c(C)c(O)c(CN3CCCCC3)cc12,?,16,-93%*,-10%,18%
O=C(Nc1ccccc1)c1ccc(Br)c(S(=O)(=O)N2CCCCC2)c1,/,-36,/,/,2%
CCOc1ccc(CNC(=O)CCn2c(=O)oc3ccccc32)cc1OC,8%,-7,-105%*,-1%,3%
CCNC(=O)NC(=O)C(C)Sc1nc2cc(C(=O)OC)ccc2c(=O)n1-c1ccccc1 (stereo not given),0%,9,-122%*,-30%,1%
Cc1[nH]n(-c2ccc([N+](=O)[O-])cc2)c(=O)c1C=NCCN1CCN(C(=O)c2ccc(Br)cc2)CC1,0%,12,-102%*,-2%,3%
O=C(CS(=O)(=O)c1ccccc1)c1cc2cc(F)ccc2oc1=O,-17%,-72*,/,2%,-1%
Cc1ccccc1OCC(=O)Nc1sc(C(=O)Nc2cccc(C)c2C)c(C)c1C#N,?,-1,?,35%,8.9µM*
CCOc1ccc(S(=O)(=O)NCC(c2ccco2)S(=O)(=O)c2ccc(F)cc2)cc1 (stereo not given),/,-2,/,/,-1%
O=C(COc1cccc(C(F)(F)F)c1)NCC(c1ccco1)N1CCCCC1 (stereo not given),-4%[15.4 µM],-61*,i,5%,1%
Cc1ccc(-n2ncc3c(Nc4cccc(C)c4C)ncnc32)cc1,/,?,/,/,4%
COCCNC(=O)C(OC(=O)c1nsc(Cl)c1Cl)C(C)C (stereo not given),?,9,i,7%,18µM*
O=[N+]([O-])c1ccc(-c2cnc(SC(c3ccccc3)c3ccccc3)[nH]2)cc1,-6%[15.4 µM],?,i,35µM*,0%
Cn1ncc2cc(NC(=S)NC(=O)c3ccccc3)ccc21,-21%,1,i,40µM*,0%
Cc1cccc2c(N=NC(=O)c3ccc(NS(=O)(=O)c4cccs4)cc3)c(O)[nH]c12,-3%,-9,i,25µM*,0%
O=c1[nH]c2ccccc2c(=O)n1CCCl,/,11,/,/,/
O=C(c1ccccc1Cl)N1CCCC(c2nc3c(nnn3Cc3ccc(F)cc3F)c(=O)[nH]2)C1 (stereo not given),/,-8,/,/,-1%
Cn1c2c(c(=O)n(C)c1=O)C(C(F)(F)F)(C(F)(F)F)N=C(c1ccc(Cl)cc1)N2,-26%,-11,i,40µM*,0%
Cc1ccc(NC2=NCC(=O)N2C2CCCC2)cc1,?,11,i,9%,0%
Cc1cccc(NC(=O)CN2C(=O)S/C(=C\c3ccc(O)c([N+](=O)[O-])c3)C2=O)c1,4%,4,i,?,0%
COc1cc2c(cc1OC)C1O[C@](CCCCN3C(=O)c4ccccc4C3=O)(C2)OC2=C1C(=O)OC1(CCCCC1)C2,/,/,/,/,0%[11.5 µM]
CCc1ccc(N2C(=O)N(CC(=O)C(C)(C)C)c3ccccc3S2(=O)=O)cc1,/,/,/,/,-1%

# Compound activity: PubChem BioAssay, National Center for Advancing Translational Sciences (NCATS)
